Compound activity as filed in PubChem.
m-calpain inh = calpain II (pig) inhibition; purified calpain II, fluorogenic peptide substrate, 30 min; inhibition, % at 16 µM; 0.37% of 220,000 active; AID 1236;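 active = inhibition above about 50%, limit read from the data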
Lmaj promast = inhibitors of Leishmania major promastigote growth; inhibition, % at 10 µM; 9% of 200,000 active; Leishmania major promastigotes, resazurin fluorescence viability; AID 1063; in the data active = inhibition above about 50%;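 note: promastigotes grown with compound for 44 hours at 28 °C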
ROMK primary = modulators of human ROMK potassium channel | P48048 | Tet-inducible ROMK, thallium flux fluorescence; actives lie on both sides | B-score at 10 µM | 2% of 130,000 active | AID 1918;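 active = signal ratio slope over the read window, or its plate-corrected B-score, at least 3 SD from the plate mean, either direction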;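 note: B-score of the F/F0 ratio slope over 7 to 12 s after thallium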
Target sequence (P48048 whole entry, looked up): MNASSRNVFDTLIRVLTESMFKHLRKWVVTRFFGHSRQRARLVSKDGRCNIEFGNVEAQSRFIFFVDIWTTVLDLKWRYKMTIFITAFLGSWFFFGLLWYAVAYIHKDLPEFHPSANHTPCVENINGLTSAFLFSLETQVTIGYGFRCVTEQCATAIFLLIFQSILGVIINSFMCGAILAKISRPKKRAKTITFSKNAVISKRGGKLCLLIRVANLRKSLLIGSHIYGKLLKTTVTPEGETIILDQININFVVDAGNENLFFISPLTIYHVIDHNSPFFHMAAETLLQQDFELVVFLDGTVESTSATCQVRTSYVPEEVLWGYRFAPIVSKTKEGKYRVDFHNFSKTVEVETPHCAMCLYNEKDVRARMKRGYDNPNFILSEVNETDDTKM
WT yeast gro inh = growth inhibition of WT yeast, mitochondrial fusion screen | inhibition, % at 10 µM | AID 1362 | mitochondrial fusion phenotypic screen, WT strain | 2.1% of 190,000 active; in the data active = inhibition above about 58%; tested in S. cerevisiae
KCC2 mod = modulates chloride dependent transport by human KCC2. KCC2 cells, thallium flux FluoZin-2 fluorescence. 2.2% of 190,000 active. B-score of Tl+ flux slope (higher = more flux/activation; lower = inhibition) at 10 µM. Q9H2X9. AID 1456;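 active = thallium flux slope and its plate-corrected score both differing from the plate sample mean at a set confidence after two filtering rounds, in either direction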;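 note: slope of fluorescence scaled to starting intensity during 10 to 20 s after thallium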
Hits are given with their value; 0 = inactive; - = not tested or not shown. A selection: hits, their analogues and other compounds. The true share with any hit is near 12%.

SMILES	m-calpain inh	Lmaj promast	ROMK primary	WT yeast gro inh	KCC2 mod
Cc1ccc(-c2nnc(SCC(=O)N3CCOCC3)nc2-c2ccc(C)cc2)cc1	0	98	-	74	0
Cc1ccc(S(=O)(=O)CC(CN2CCCCC2)N2CCCCC2)cc1 (stereo not given)	0	97	0	0	0
O=C(c1cnccn1)N1CCc2c([nH]c3ccccc23)C1c1cccc(Cl)c1 (stereo not given)	0	0	0	61	0
CCCCN(C)c1c(N2CCC(C(=O)OCC)CC2)c(=O)c1=O	0	-	-	-	0
CC(C)c1cccc(C(C)C)c1NC(=O)Cn1c(=O)cnc2ccccc21	0	91.9	0	0	0
CC(C)(C)[C@@H]1C=C(C(=O)Nc2ccccc2)O[C@H](OCc2ccc(CO)cc2)C1	0	99	-	0	0
CC(C)N(Cc1ccccc1)C(=O)c1ccc2nsnc2c1	0	-	0	-	0
CC(C)(C)NC(=O)COC(=O)c1ccccc1C(=O)c1ccccc1	0	0	0	0	0
CCCn1c(=O)c2ccccc2n2c(SCC(=O)N3CCc4ccccc4C3)nnc12	0	0	-	0	-4.1
CCN(CC)S(=O)(=O)c1cc(NS(=O)(=O)c2cccc(C(=O)O)c2)ccc1C	0	0	0	0	0
O=C1CC(N2CCN(C/C=C/c3ccccc3)CC2)C(=O)N1Cc1cccs1 (stereo not given)	0	89	-	0	-
Cc1ccc(NC(=O)CC(=O)c2ccc([N+](=O)[O-])cc2)cc1S(=O)(=O)Nc1cccc(Cl)c1	0	51	0	0	0
Cc1ccc(C)c(NS(=O)(=O)c2cc(C(=O)Nc3ccccc3-c3ccccc3)ccc2Cl)c1	0	0	0	0	0
COc1ccc(C(O)P(=O)(OC2CCCCC2)c2ccc(N(C)C)cc2)cc1OC (stereo not given)	0	0	-	0	0
CCn1c(O)c(N=NC(=O)C(O)c2ccccc2)c2ccccc21 (stereo not given)	0	-	-	-	0
CC(C)(C)NC(=O)Cn1c(SCC(N)=O)nc2ccccc21	0	0	-	0	0
O=C(C1CCN(C2CC(=O)N(Cc3ccccc3)C2=O)CC1)N1CCCCCC1 (stereo not given)	0	86.8	0	0	0
CS(=O)(=O)N1CCN(c2ccccc2NC(=O)c2cc(Br)ccc2Cl)CC1	0	0	0	0	0
CC(C)(C)c1ccccc1NC(=S)NCc1ccccc1	0	0	-	63	0
COc1ccc(-n2nc(C(=O)O)c3ccccc3c2=O)cc1	0	0	0	0	0
Cc1ccc(S(=O)(=O)c2c(N)n(CCC(C)C)c3nc4ccccc4nc23)cc1	0	68.7	0	0	0
Fc1ccc(C2c3[nH]c4ccccc4c3CCN2Cc2cccn2-c2ncccn2)cc1 (stereo not given)	0	67	-	0	0
COc1ccccc1OCC(=O)NC1CCCCCC1	0	0	0	0	-
CCC(CC)c1nnc(NC(=O)c2c(C)nn(Cc3ccccc3Cl)c2C)s1	0	0	-	0	0
COc1ccc(CCNC(=O)CCNS(=O)(=O)c2cccc(Cl)c2)cc1OC	0	0	0	0	0
SMILES	m-calpain inh	Lmaj promast	ROMK primary	WT yeast gro inh	KCC2 mod
CCOC(=O)N1CCN(C(=O)c2ccccc2NC(=O)c2ccc(C(C)(C)C)cc2)CC1	0	73.7	-	0	0
Cc1cccc(C)c1NC(=S)NCCSc1ccc(Cl)cc1	0	0	0	80	0
Cc1ccc(C23CC4CC(CC(NC(=O)N5CCN(C)CC5)(C4)C2)C3)cc1	0	85	-	0	0
O=C(Nn1c(C2CCCCC2)nc2ccccc2c1=O)c1ccc(Cl)c([N+](=O)[O-])c1	0	0	0	82	0
C=CCc1c(C)c(C#N)c2nc3ccccc3n2c1NCCN(C)C	0	0	0	70	-
CCCn1c(=O)c(C(=O)NCc2ccc(OC)c(OC)c2)c(O)c2ccccc21	0	0	0	0	0
CC(C)c1ccc(C(=O)N(c2ccccn2)C(C)c2ccco2)cc1 (stereo not given)	0	0	-	0	0
C=CCn1c(SCC(=O)N2CCOCC2)nc2sc3c(c2c1=O)CCCC3	0	0	0	0	0
c1ccc(C2C/C(=N\N3CCOCC3)c3ccccc3O2)cc1 (stereo not given)	0	0	0	0	0
Cc1nc(-c2ccccc2)sc1C1(C)CC(c2c(Cl)cccc2Cl)=NO1 (stereo not given)	0	-	-	-	0
CCOc1ccc2[nH]c3c(=O)n(CCc4ccc(OC)cc4)cnc3c2c1	0	-	-	-	0
O=C(CCN1C(=O)/C(=C/c2ccc3c(c2)OCO3)SC1=S)Nc1ccccc1	58	0	-	0	0
CC(C)N1CCC(N2CCN(Cc3ccc(-c4ccccc4Cl)o3)CC2CCO)CC1 (stereo not given)	0	89.2	-	0	0
Cc1c(C)n(C(=O)CSc2ncn[nH]2)c2ccccc12	0	0	0	0	0
COc1ccccc1-n1cnnc1SCC(=O)Nc1cc(C(C)(C)C)nn1-c1ccccc1	0	0	-	78	0
COc1ccc(S(=O)(=O)N2CCC(N3CCN(Cc4ccccc4)CC3)CC2)cc1	0	87	0	0	0
CCC(=O)c1ccc(OCC(O)CNCc2ccc(F)cc2)cc1 (stereo not given)	0	80	-	0	0
CCOC(=O)c1c(NC(=O)CN2C(=O)CN(C)C2=O)sc(C)c1C	0	0	0	0	0
Nc1nc2n(n1)C(c1cccc(Br)c1)CC(c1ccccc1)N2 (stereo not given)	0	78	-	0	0
Clc1nc2c(-c3ccccc3)nnn2c2ccccc12	0	-	0	-	0
O=C(/C=C/c1ccco1)NCC1OCCc2ccccc21 (stereo not given)	0	-	0	-	0
CCN1CCN(CCCN(Cc2ccco2)C(=S)Nc2cc(Cl)ccc2C)CC1	0	72	0	0	0
O=c1[nH][nH]c(-c2ccccc2O)c1C(C[N+](=O)[O-])c1cccc(Cl)c1 (stereo not given)	0	100	0	0	0
c1ccc(CNc2nc(-c3cccs3)nc3ccccc23)nc1	0	78	0	0	0
Cc1cccc(NC(=O)CSc2cc(C)c(C#N)c3nc4ccccc4n23)c1	0	-	-	-	-
SMILES	m-calpain inh	Lmaj promast	ROMK primary	WT yeast gro inh	KCC2 mod
COc1ccccc1N1CCN(CCCC(=O)c2ccc(F)cc2)CC1	0	0	0	0	-
COCCn1c(C)cc(C(=O)CSc2nc3nc(C)cc(C)n3n2)c1C	0	61.9	0	0	0
O=c1cc(CN2CCc3ccccc3C2)nc2sccn12	0	0	0	0	0
O=C(c1cc(-c2cccs2)nc2ccccc12)N1CCN(c2ccccc2O)CC1	0	0	0	0	0
COc1ccc2c(c1)CC/C(=C\c1ccc(OC)c(Cn3cccn3)c1)C2=O	0	98	0	0	0
COc1ccc(C(=O)C[n+]2ccc3c(c2)nc(-c2ccc(OC)cc2OC)n3C)cc1	0	87	-	0	0
CCCCc1oc2ccccc2c1C(=O)c1cc(I)c(OCCN(CC)CC)c(I)c1	0	98.8	-	0	-
O=C(CN1CCN(S(=O)(=O)c2ccccc2F)CC1)Nc1ccccc1C(=O)c1ccccc1	0	0	0	0	0
CN(c1ccccc1)S(=O)(=O)c1cccc(NC(=O)CSc2nncs2)c1	0	72	-	0	0
COc1ccccc1N1CCN(CC(=O)Nc2ccc(Cl)c(C(F)(F)F)c2)CC1	0	0	-	58.0	0
COc1cccc(NC(=O)C2CC(=O)n3cnnc3S2)c1 (stereo not given)	0	0	0	0	-
COC(=O)C1=NN(c2ccccc2)C2(S1)S/C(=C\c1ccccc1)C(=O)N2c1ccccc1 (stereo not given)	0	0	0	0	0
COC(=O)c1c(NC(=O)CSc2nc3ccccc3c(=O)n2Cc2ccco2)sc(C)c1C	0	0	-	0	0
